# From PubChem BioAssay (NCI)
# About 83,000 compounds went through this panel and 20% of them were active in at least one assay; those are over-represented in the sample as a whole.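 For each line, cells grew in 96-well plates with the test compound present at a single concentration for 48 hours.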 Unmarked numbers belong to inactive results. Active and inactive are the calls of the source. How the source made its calls: active means growth percent below 10; inactive means the rest.
# What was measured:
# Assay in all cases: NCI-60 one-dose screen, 48 h (100 = growth as untreated, 0 = no growth, -100 = all killed)
# Conditions in all cases: 10 µM unless noted
# NCI-H23 lung = test system: NCI-H23 lung
# NCI-H226 lung = test system: NCI-H226 lung
# NCI-H322M lung = test system: NCI-H322M lung
# HOP-62 NSCLC = test system: HOP-62 NSCLC
# NCI-H460 lung = test system: NCI-H460 lung
# HOP-92 NSCLC = test system: HOP-92 NSCLC
# NCI-H522 lung = test system: NCI-H522 lung
# A549/ATCC NSCLC = test system: A549/ATCC NSCLC
# 786-0 renal = test system: 786-0 renal
# COLO 205 colon = test system: COLO 205 colon
# DU-145 prostate = test system: DU-145 prostate
# K-562 leukemia = test system: K-562 leukemia
# MALME-3M melanoma = test system: MALME-3M melanoma
# MDA-MB-231 breast = test system: MDA-MB-231 breast
# RXF 393 renal = test system: RXF 393 renal
# SF-268 CNS = test system: SF-268 CNS
# SF-295 CNS = test system: SF-295 CNS
# SF-539 CNS = test system: SF-539 CNS
# UACC-257 melanoma = test system: UACC-257 melanoma
# M14 melanoma = test system: M14 melanoma
SMILES,growth (NCI-H23 lung),growth (NCI-H226 lung),growth (NCI-H322M lung),growth (HOP-62 NSCLC),growth (NCI-H460 lung),growth (HOP-92 NSCLC),growth (NCI-H522 lung),growth (A549/ATCC NSCLC),growth (786-0 renal),growth (COLO 205 colon),growth (DU-145 prostate),growth (K-562 leukemia),growth (MALME-3M melanoma),growth (MDA-MB-231 breast),growth (RXF 393 renal),growth (SF-268 CNS),growth (SF-295 CNS),growth (SF-539 CNS),growth (UACC-257 melanoma),growth (M14 melanoma)
C=C1C(=O)O[C@H]2[C@H]1CC/C(Cn1cc(-c3cc(C(F)(F)F)cc(C(F)(F)F)c3)nn1)=C\CC[C@@]1(C)O[C@@H]21,-58.6% (active),-54.5% (active),-24.4% (active),-78.6% (active),-59.2% (active),-95.1% (active),-76.7% (active),-85.3% (active),-86.5% (active),-60.4% (active),-90% (active),-37.6% (active),-88.5% (active),-75.7% (active),-90.9% (active),-78.7% (active),-67.4% (active),-92.2% (active),-85.3% (active),-70.3% (active)
Cn1cc(-c2nonc2-c2c[nH]c3ccccc23)c2ccccc21,29.7%,44.5%,33.9%,14.3%,4.95% (active),5.1% (active),-5.43% (active),18.3%,23%,-22.7% (active),17.4%,5.23% (active),42.9%,0.833% (active),-3.69% (active),25.8%,8.43% (active),-35.4% (active),33.2%,7.06% (active)
CN1C(=O)/C(=C/c2ccc(C(=O)Nc3ncc(Cc4ccc(F)cc4)s3)cc2)SC1=S,62.1%,65.3%,52%,44.9%,20.2%,44.2%,39%,46.8%,51.9%,72.3%,38.8%,44.7%,47.1%,56.2%,36.8%,49.1%,24.3%,38.4%,65.6%,19.6%
COc1ccc2cc(-c3cnc4nonc4n3)ccc2c1,30.6%,52.6%,54.5%,37.4%,74.4%,80.8%,7.22% (active),36%,41.4%,16.8%,62.9%,13.6%,48.3%,76.4%,23.4%,36.6%,31.4%,-16% (active),42%,10.7%
COc1cc(C2C3=C(COC3=O)N(CCO)c3cc4c(cc32)OCCO4)cc(OC)c1OC (stereo not given),14.5%,13.5%,36.9%,15.4%,1.13% (active),26.8%,-10% (active),11.9%,1.83% (active),-85.9% (active),-30.1% (active),5.23% (active),53.7%,9.38% (active),-8.9% (active),26.8%,-5.17% (active),-25.4% (active),42.5%,-28.8% (active)
CCN(CC)CCOc1ccc(Nc2ncc3cc(-c4ccc(O)cc4)c(=O)n(C)c3n2)cc1,69.8%,43.8%,47.7%,49.9%,78.9%,76.6%,27.3%,49%,-76.5% (active),38.4%,85.5%,-53.5% (active),-43.8% (active),43.1%,-5.94% (active),45%,98.5%,-1.13% (active),66.6%,57.5%
COc1cccc2c(N=NC(=O)c3ccc(S(N)(=O)=O)cc3)c(O)[nH]c12,99.4%,95.8%,99.7%,102%,104%,118%,87.1%,95.5%,95.6%,109%,115%,98.5%,103%,102%,106%,106%,102%,102%,107%,102%
COP(=O)(OC)c1nnn(-c2cccc([N+](=O)[O-])c2)c1C,107%,120%,114%,110%,104%,119%,90.3%,111%,103%,122%,111%,102%,105%,113%,118%,98.2%,111%,93.3%,105%,104%
Cc1nn(-c2ccccc2)c(/N=C/N(C)C)c1/C=C/C(=O)c1ccc(Cl)cc1,96.9%,98.3%,101%,93.2%,103%,78%,78.4%,108%,103%,110%,122%,59.6%,90.1%,77.2%,97.8%,118%,106%,101%,119%,94.7%
CCN1C(=O)N(CC)C2C1NN=c1s/c(=C\c3cc4ccccc4[nH]3)c(=O)n12 (stereo not given),34.8%,38.6%,50.6%,16.5%,0.818% (active),-5.71% (active),-12.2% (active),0.183% (active),28.9%,-32.5% (active),16.4%,9.13% (active),33.4%,14.7%,47.3%,25.6%,18.6%,-21.9% (active),45.5%,19.8%
CCOC(=O)C1CCN(c2ccc(N3C[C@@H](CNCc4ccc(C(=N)N)cc4)OC3=O)cc2)CC1,97.9%,97.2%,103%,97.5%,103%,90.8%,92.6%,104%,100%,103%,98.6%,99.3%,83.1%,99.8%,99.7%,100%,101%,94.4%,102%,94.7%
CN1CCN(Cc2ccc(NC(=O)c3cncc(C#Cc4cncc5[nH]ncc45)c3)cc2C(F)(F)F)CC1,7.77% (active),-43.3% (active),13.7%,7.14% (active),3.22% (active),-22.9% (active),23.2%,13.1%,20.6%,1.42% (active),20.2%,-5.05% (active),-65.7% (active),-88.2% (active),-4.93% (active),2.23% (active),29%,-56.8% (active),6.82% (active),-57.6% (active)
COc1cc(/C=C/c2cc(/C=C/c3ccc(O)c(OC)c3)n(C(=O)Nc3ccc(F)cc3)n2)ccc1O,10.7%,15.9%,27.3%,30.2%,8.35% (active),-3.45% (active),-6.04% (active),12%,-6.9% (active),8.73% (active),6.78% (active),0.22% (active),9.15% (active),33.6%,-43.8% (active),20.1%,-21.6% (active),3.68% (active),13.7%,2.69% (active)
